# Screening data from PubChem.
# In the library only some 18% were active in any assay of this set; here they are far more common.
# DT40 TDP1 no CPT – qHTS for Inhibitors of human tyrosyl-DNA phosphodiesterase 1 (TDP1): qHTS in cells in absence of CPT; Potency, µM (series often up to 46.2 µM), for inactives: top-dose activity change, negative = growth inhibition, hits mostly inhibitors; AID 686978, 2013; DT40 Tdp1-/- hTDP1 cells, no CPT, ATP luminescence, 48 h; 420,000 compounds, 15% hits; also: potency is read from the fitted curve at half-maximal effect; nearly all actives have a fitted effect of over 55% in size
#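 Seeded 400 DT40-hTDP1 cells/well (vehicle DMSO, no 20 nM CPT); pinned compounds; ≥48 hr at 37 °C; CellTiter-Glo luminescence as viability measure.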
# TDP1 block – TDP1 (human) enzyme inhibition; Q9NUW8; recombinant TDP1, AlphaScreen DNA substrate cleavage; Potency, µM (series often up to 130 µM), for the others: at the top dose activity change, negative = inhibition, most hits filed as inhibitors; 350,000 compounds, 0.28% hits; AID 485290; also: potency is read from the fitted curve at half-maximal effect; nearly all actives have a fitted effect of over 40% in size
#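 Compounds were preincubated with Tdp1 (1 nM final) for 15 min at room temperature before substrate (15 nM final) started a 5 min reaction; beads (10 ug/ml final) were then added for 10 min before AlphaScreen detection.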
# IL1B secr inh – inhibitors of inflammasome signaling (IL-1 beta secretion). 360,000 compounds, 4.7% hits. activity change, % at 57.5 µM. THP-1 LPS/ATP IL-1B secretion, AlphaLISA, 16 h; hits give low values; in the data active = activity change below about -50%; inconclusive = mostly about -30% to -49%
#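 Secreted IL-1B measured by AlphaLISA bead assay after 16 h compound exposure of THP-1 cells; compounds (final up to 57.5 uM) added 1 h before LPS (250 ng/mL) and ATP (1.25 mM) stimulation; lower signal means less secretion.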
# Six1-Eya2 blk – inhibitors of human Six1/Eya2 interaction; Q15475+O00167; AlphaScreen GST-Six1/His-Eya2 binding, biochemical; hits give low values; activity change, % (concentration not given with the values); 360,000 compounds, 0.56% hits; AID 651725; in the data active = activity change below about -65%; inconclusive = mostly about -30% to -63%
#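 Homogeneous AlphaScreen proximity assay pairing GST-Six1 with His-tagged Eya2 (added as 5X mix: 250 nM and 500 nM) in 50 mM Tris pH 8.0, 300 mM NaCl, 1 mM TCEP. Glutathione donor and nickel acceptor beads; 1 h, 37 °C, dark.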
# TDP1 cell CPT – growth inhibition of DT40 Tdp1-/-;hTDP1 cells with camptothecin (screen for TDP1 inhibitors) | chicken DT40 Tdp1-/-;hTDP1 cells + 20 nM CPT, ATP luminescence, 48 h | Potency, µM (doses to about 46.2 µM), inactives show at the top dose activity change, negative = growth inhibition, usual class: inhibitors | 420,000 compounds, 12% hits; also: potency is read from the fitted curve at half-maximal effect; nearly all actives have a fitted effect of over 55% in size
#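 Chicken DT40 Tdp1-/- cells complemented with human TDP1, 400 cells/well, exposed to compounds plus 20 nM camptothecin for at least 48 h at 37 C; viability read as ATP content by CellTiter-Glo luminescence.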
# CtBP-E1A inh – blocks the CtBP interaction with E1A; 340,000 compounds, 0.49% hits; AID 651724; activity change, % (concentration not given with the values); AlphaScreen GST-E1A/His-CtBP binding, 1536-well; hits give low values; in the data active = activity change below about -65%; inconclusive = mostly about -30% to -63%
#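 In 5 uL wells, 23 nL compound meets equimolar GST-E1A and His-CtBP (5X stock 125 nM each) for 2 h, 37 °C. Beads (5X, 50 ug/mL) then 1 h, 37 °C, dark.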
# An asterisk follows results filed as active; ? = inconclusive; . = not tested or not shown; [ ] = remark or other dose. Unless noted, calls follow the shape of the dose curve; as a rule, active = well fitted curve in the direction sought with a large enough effect; inconclusive = small, poorly fitted or top-dose-only effect, or another doubt; inactive = no such curve, though single readings can be large; an effect the other way counts as inactive or inconclusive. % is scaled to controls: 0 for no effect and ±100 for the full control effect.
SMILES,DT40 TDP1 no CPT,TDP1 block,IL1B secr inh,Six1-Eya2 blk,TDP1 cell CPT,CtBP-E1A inh
CCc1nc2c(OCC(=O)c3ccc(Cl)cc3Cl)cccn2c1N(C=O)Cc1ccccc1,?,.,-8,0,21µM*,-28
O=C(c1ccccc1Cc1ccccc1)N1CCN(S(=O)(=O)c2ccccc2)CC1,-28%,4%[56.1 µM],-25,-1,-28%,0
CCCc1cc(N2CCN(c3ccccc3F)CC2)n2cnnc2n1,26µM*,-2%,.,.,18µM*,.
O=c1c2ccccc2nnn1CSc1nnnn1-c1ccc(O)cc1,?,3%,10,-2,-13%,.
Cc1ccccc1CSCC(=O)NCc1ccco1,?,-6%,-23,-11,?,-1
COc1cccc(CNC(=O)COC(=O)c2cc(Br)c(Br)s2)c1,1%,0%,-13,-1,-9%,6
CN(C)CCNCc1ccccc1OC1CCCC1,-16%,6%,-12,0,8%,3
COc1ccc(Nc2ccc(S(=O)(=O)N3CCCCCC3)cc2[N+](=O)[O-])cc1,23µM*,11%,?,?,?,-66*
CC1CCN(C(=O)c2ccc(-c3ccccc3Cl)o2)CC1,?,8%,-100*,1,-2%,-6
CCOC(=O)[C@]12CCCC=C1N(CCc1ccc(OC)c(OC)c1)C(=O)[C@H](CC(=O)NCC13CC4CC(CC(C4)C1)C3)C2,16µM*,.,-20,-21,15µM*,-13
OC[C@@H]1CN(Cc2ccccc2)C[C@H](n2cnc3c(NCc4ccncc4)ncnc32)O1,6%,.,13,0,-6%,4
Cc1c(C(=O)NCc2ccc3c(c2)OCO3)sc2nc(-c3ccc(F)cc3)cn12,16µM*,2%,-17,-3,?,0
Cc1ccc(CC(=O)CCc2ccccc2)cc1,-9%,79µM*,1,46,-14%,55
Cc1ccc(/C=C/C(=O)Nc2ccc([N+](=O)[O-])cc2)o1,?,-1%,-10,0,?,0
Cc1noc(-c2ccc(-c3noc(-c4cccc(Cl)c4)n3)cc2)n1,-4%,-2%,.,.,0%,.
CCc1ccc(CNc2ncc(-c3cccc(OC)c3)n2C)cc1,4.1µM*,2%,.,.,4.1µM*,.
CC1(C)C(=O)C2(CCCCC2)C(=O)OC1c1cccn1-c1ccc([N+](=O)[O-])cc1 (stereo not drawn),?,2%,4,-3,?,2
CC(C)(C)c1ccccc1NC(=O)c1ccc2c(c1)SC1=NS(=O)(=O)CCN12,?,4%,-26,-2,29µM*,-4
COCCC1CCCCN1C(=O)c1cc(COc2cccc(C(C)=O)c2)on1 (stereo not drawn),26µM*,1%,-12,2,23µM*,-2
COc1cccc(C(NC(C)=O)c2nc(-c3ccc4ccccc4c3)cs2)c1 (stereo not drawn),?,.,-6,-12,18µM*,1
N#Cc1cc(-c2ccccc2)nnc1Sc1ccccc1,-20%,5%,0,-4,-11%,-7
CCOC(=O)N1CCN(c2ccc(C(F)(F)F)cn2)CC1,-30%,-5%,1,16,-28%,10
Fc1cccc(CCN2CCNC[C@H]2Cc2cccc3ccccc23)c1,?,0%,-60*,1,?,12
O=C(Nc1nccs1)c1ccc(S(=O)(=O)N2CCOCC2)cc1,16µM*,2%,0,2,?,-1
NC(=O)c1ccc(Cl)c2ccccc12,-8%,3%,6,-17,-3%,-17
CCC(C)NC(=O)CSc1nc2c(sc3ccccc32)c(=O)n1Cc1ccccc1Cl (stereo not drawn),3.3µM*,6%,.,.,?,.
COc1ccc(CNC(=O)Cc2c(C)c3cc4c(C)coc4c(C)c3oc2=O)cc1OC,?,0%,.,.,?,.
